Where “and” joins values, the source holds several entries; their conditions need not be identical. Equal values may be shown once. Inconclusive results are not listed. Calls of active or inactive are those of the source. Calls come from the whole dose curve; as a rule, active = well fitted inhibition curve with a large enough effect; inconclusive = small, poorly fitted or top-dose-only effect; inactive = flat fitted curve, though single readings scatter.
How the values were obtained:
PAD = assay: qHTS profiling for inhibitors of Plasmodium falciparum proliferation (AID 504749);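 note: 0% = DMSO vehicle and full inhibition = artemisinin control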; settings: P. falciparum in erythrocytes, SYBR Green DNA, 72 h; series mostly up to 28.7 µM
Summary of the method: (§1)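 Three-day growth assay of blood-stage parasites in erythrocytes (0.3% parasitemia, 2.5% hematocrit) at 37 C, 5% CO2, quantified by SYBR Green DNA staining after overnight detergent lysis.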

PC15 = assay: as above; settings: P. falciparum in erythrocytes, SYBR Green DNA, 72 h; series mostly up to 28.7 µM
Summary of the method: as §1

PC26 = assay: as above; settings: P. falciparum in erythrocytes, SYBR Green DNA, 72 h; series mostly up to 28.7 µM
Summary of the method: as §1

PC49 = assay: as above; settings: P. falciparum in erythrocytes, SYBR Green DNA, 72 h; series mostly up to 28.7 µM
Summary of the method: as §1

SC27B = assay: as above; settings: P. falciparum in erythrocytes, SYBR Green DNA, 72 h; series mostly up to 28.7 µM
Summary of the method: as §1

TAB109 = assay: as above; settings: P. falciparum in erythrocytes, SYBR Green DNA, 72 h; series mostly up to 28.7 µM
Summary of the method: as §1

TAB113 = assay: as above; settings: P. falciparum in erythrocytes, SYBR Green DNA, 72 h; series mostly up to 28.7 µM
Summary of the method: as §1

TAB165 = assay: as above; settings: P. falciparum in erythrocytes, SYBR Green DNA, 72 h; series mostly up to 28.7 µM
Summary of the method: as §1

W2 = assay: as above; settings: P. falciparum in erythrocytes, SYBR Green DNA, 72 h; series mostly up to 28.7 µM
Summary of the method: as §1

CRL-7250 = normal cell line; assay: Cytotoxic Profiling of Annotated Libraries Using Quantitative High-Throughput Screening (AID 1296008); settings: Five cell lines viability, CellTiter-Glo ATP luminescence, 48-72 h; max response: hits give low values; for max response: % is set by controls: 0 for no effect and ±100 for the full control effect
Summary of the method: (§2)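 Cytotoxicity was measured as CellTiter-Glo ATP luminescence, read after 10 min at room temperature. Compound treatment of the cells lasted 48 or 72 hr at 37 degrees Celsius in a qHTS format.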

HEK293 = assay: as above; settings: Five cell lines viability, CellTiter-Glo ATP luminescence, 48-72 h; max response: hits give low values
Summary of the method: as §2

HaCat [1] = assay: as above; settings: Five cell lines viability, CellTiter-Glo ATP luminescence, 48-72 h; max response: hits give low values
Summary of the method: as §2

KB-3-1 = assay: as above; settings: Five cell lines viability, CellTiter-Glo ATP luminescence, 48-72 h; max response: hits give low values
Summary of the method: as §2

NIH3T3 = assay: as above; settings: Five cell lines viability, CellTiter-Glo ATP luminescence, 48-72 h; max response: hits give low values
Summary of the method: as §2

HACAT [2] = assay: qHTS assay to identify novel small-molecules to repurpose for Merkel cell carcinoma treatment (AID 1296009); settings: MCC and control cell lines, CellTiter-Glo viability, 72 h; at 44.8 µM (top of the series) unless noted
Summary of the method: (§3)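 After compound transfer in DMSO, plates were kept 72 hr at 37 degree celsius. Luminescent ATP signal from CellTiter-Glo served as viability measure, normalized against DMSO and no-cell controls.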

MCC-13 = assay: as above; settings: MCC and control cell lines, CellTiter-Glo viability, 72 h; series mostly up to 46 µM
Summary of the method: as §3

MCC-26 = assay: as above; settings: MCC and control cell lines, CellTiter-Glo viability, 72 h; series mostly up to 46 µM
Summary of the method: as §3

MKL-1 = assay: as above; settings: MCC and control cell lines, CellTiter-Glo viability, 72 h; series mostly up to 46 µM
Summary of the method: as §3

HEK293T = assay: as above; settings: MCC and control cell lines, CellTiter-Glo viability, 72 h; at 44.8 µM (top of the series)
Summary of the method: as §3
Note: nearly all actives have a fitted effect of over 60% in size.

CCOC(=O)NC(O)C(Cl)(Cl)Cl (stereo unspecified)
inactive: Potency (PAD) | Potency (PC15) | Potency (PC26) | Potency (PC49) | Potency (SC27B) | Potency (TAB109) | Potency (TAB113) | Potency (TAB165) | Potency (W2) | max response (CRL-7250) 0.547% | max response (HEK293) -1.01% | outcome (HaCat [1]) | max response (KB-3-1) 11.7% | max response (NIH3T3) 0.136% | outcome (HACAT [2]) | Potency (MCC-13) | Potency (MCC-26) | Potency (MKL-1)

COc1cc(CC(C)N)cc2c1OCO2 (stereo unspecified)
inactive: max response (CRL-7250) -5.81% | max response (HEK293) -16.7% | max response (HaCat [1]) 1.78% | max response (KB-3-1) -6.39% | max response (NIH3T3) -6.97% | Potency (MCC-13) | Potency (MCC-26) | Potency (MKL-1)

c1cc2c(c(N3CCNCC3)c1)OCCO2
inactive: Potency (PAD) | Potency (PC15) | Potency (PC26) | Potency (PC49) | Potency (SC27B) | Potency (TAB109) | Potency (TAB113) | Potency (TAB165) | Potency (W2) | max response (CRL-7250) -0.883% | max response (HEK293) -10.2% | outcome (HaCat [1]) | max response (KB-3-1) -5.14% | max response (NIH3T3) 1.17% | outcome (HACAT [2]) | Potency (MCC-13) | Potency (MCC-26) | Potency (MKL-1)

COc1ccc(C(=O)N2CCCC2=O)cc1
inactive: Potency (PAD) | Potency (PC15) | Potency (PC26) | Potency (PC49) | Potency (SC27B) | Potency (TAB109) | Potency (TAB113) | Potency (TAB165) | Potency (W2) | max response (CRL-7250) -4.75% and 1.19% | outcome (HEK293) | max response (HaCat [1]) -10.2% and -4.53% | max response (KB-3-1) -8.06% | max response (NIH3T3) -15.7% and -0.26% | outcome (HEK293T) | Potency (MCC-13) | Potency (MCC-26) | Potency (MKL-1)

CNC(C)Cc1ccccc1OC (stereo unspecified)
inactive: max response (CRL-7250) -10.9% | max response (HEK293) -10.8% | max response (HaCat [1]) -16.5% | max response (KB-3-1) 2.15% | max response (NIH3T3) -6.74% | Potency (MCC-13) | Potency (MCC-26) | Potency (MKL-1)

CNC(C)Cc1ccc2c(c1)OCO2 (stereo unspecified)
inactive: max response (CRL-7250) 4.98% | max response (HEK293) -3.37% | max response (HaCat [1]) -2.61% | max response (KB-3-1) -21.8% | max response (NIH3T3) 0.465% | Potency (MCC-13)

COC(=O)C1=CCCN(C)C1
inactive: Potency (PAD) | Potency (PC15) | Potency (PC26) | Potency (PC49) | Potency (SC27B) | Potency (TAB109) | Potency (TAB113) | Potency (TAB165) | Potency (W2) | max response (CRL-7250) -3.77% | outcome (CRL-7250) | max response (HEK293) 2.76% and 4.85% | max response (HaCat [1]) -4.46% | outcome (HaCat [1]) | max response (KB-3-1) 6.89% and 12.1% | outcome (NIH3T3) | outcome (HACAT [2]) | Potency (MCC-13) | Potency (MCC-26) | Potency (MKL-1)
